Pf growth 48h: Primary qHTS for delayed death inhibitors of the malarial parasite plastid, 48 hour incubation | hit rate 5.9% among 310,000 | Potency, µM (series often up to 28.7 µM), for the others: at the highest dose activity change, negative = inhibition, hits mostly inhibitors | P. falciparum luciferase growth in erythrocytes, 48 h; also: potency is read from the fitted curve at half-maximal effect
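Erythrocytes infected with P. falciparum carrying an integrated firefly luciferase reporter (2% hematocrit, 0.1% parasitemia final) were exposed to compounds in RPMI 1640 with 0.5% Albumax at 37 C, 5% CO2. Growth inhibition was scored as reduced luminescence.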
HCV inh: qHTS Assay for Inhibitors of Hepatitis C Virus (HCV); Huh7.5.1 HCVcc-Cre infection, luciferase reporter, 44 h; Potency, µM (titrated, usually from 41.8 µM), for the others: at the highest dose activity change, negative = inhibition, usual class: inhibitors; hit rate 3.4% among 340,000; AID 651820, 2012; also: potency is read from the fitted curve at half-maximal effect
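HCVcc-Cre virus at an moi near 0.5 was added right after compound to cells cultured 4 h from seeding (1,000 cells/well). Luciferase activity was determined 44 h later, 15 min after substrate addition at RT.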
HCMV antiviral: qHTS Assay for inhibitors of the human cytomegalovirus (HCMV). hit rate 4.5% among 410,000. activity change, negative = inhibition, % at 57.5 µM. HFF cells, HCMV-luciferase reporter, 72 h; hits give low values; in the data active = activity change below about -60%; inconclusive = no clear call, values can overlap the other calls; inactive = above about -39%
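HFF cells seeded 16 h at 37C, treated with compounds, infected with luciferase-reporter HCMV at MOI 1 PFU/cell; luciferase read at 72 h post infection, normalized to buffer-only and Salinomycin controls.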
Pf growth 96h: Primary qHTS for delayed death inhibitors of the malarial parasite plastid, 96 hour incubation; P. falciparum luciferase reporter growth, 96 h; Potency, µM (highest dose often 28.7 µM), without a hit: top-dose activity change, negative = inhibition, most hits filed as inhibitors; hit rate 6.9% among 320,000; AID 504834, 2011; also: potency is read from the fitted curve at half-maximal effect
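Two parasite generations (96 h, 37 C, 5% CO2) of compound exposure in infected erythrocytes (0.05% parasitemia, 2% hematocrit). Luciferase-reporter P. falciparum; decreased luminescence indicates inhibited growth, aimed at apicoplast-acting delayed death.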
Lassa entry inh: qHTS for Inhibitors of binding or entry into cells for Lassa Virus. Lassa virus pseudotype entry inhibition, cell reporter. Potency, µM (highest dose often 37.9 µM), inactives show top-dose activity change, negative = inhibition, usual class: inhibitors. hit rate 1.2% among 300,000; calls by dose curve; tested in HEK293 cells; also: potency is read from the fitted curve at half-maximal effect; nearly all actives have a fitted effect of over 50% in size
MARV entry inh: qHTS for inhibitors of binding or entry into cells for Marburg Virus; Marburg virus pseudotyped entry inhibition, cell reporter; Potency, µM (titrated, usually from 37.8 µM), inactives show at the top dose activity change, negative = inhibition, most hits filed as inhibitors; hit rate 1.8% among 300,000; AID 540276, 2011; calls by dose curve; tested in HEK293 cells; also: potency is read from the fitted curve at half-maximal effect
* hit, by the source's call; ? = inconclusive; . = no result given; + = active, no number; ! = repeats disagree; [ ] = dose if it differs, or a comment. Shown are actives, neighbours in structure and some others; about 14% of the full set was active somewhere. Unless noted, calls follow the shape of the dose curve; as a rule, active = well fitted inhibition curve with a large enough effect; inconclusive = small, poorly fitted or top-dose-only effect, or another doubt; inactive = no such curve, though single readings can be large or run the other way. % is scaled to controls: 0 for no effect and ±100 for the full control effect.

SMILES	Pf growth 48h	HCV inh	HCMV antiviral	Pf growth 96h	Lassa entry inh	MARV entry inh
COC(=O)[C@@]12C[C@@H](CC(=O)NCc3cccc4ccccc34)C(=O)N(Cc3ccc4c(c3)OCO4)C1=CCC(C)(C)C2	.	.	-14	.	.	.
COc1ccccc1Cc1nc(-c2cccnc2)no1	?	13%	-3	6%	.	.
O=C(NCc1ccc(Cl)cc1)C(=O)c1cn(CC(=O)N2CCOCC2)c2ccccc12	19%	-11%	-87*	13µM*	.	.
O=C(NCCc1ccc(Cl)cc1)c1cccc(S(=O)(=O)N2CCCC2)c1	.	.	5	.	.	.
OC(COc1ccccc1)Cn1c2ccccc2c2ccccc21 (stereo not drawn)	?	?	-19	196%	0%	-9%
Cn1cccc1CN1CCC[C@]2(N[C@H](c3ccc(C(F)(F)F)cc3)[C@@H]3C(=O)N(Cc4ccccc4)C(=O)[C@@H]32)C1=O	.	.	14	.	.	.
Cc1ccc(S(=O)(=O)N(CCC(=O)NCc2ccc(S(N)(=O)=O)cc2)c2ccccc2)cc1	5%	13%	3	?	?	?
Cc1nnsc1NC(=O)OCc1ccc(Cl)cc1Cl	1%	-26%	9	30%	3%	2%
COc1ccc(OC)c(-n2nnnc2SCC(=O)N2CCN(C(=O)c3ccco3)CC2)c1	-9%	?	-6	?	12%	-4%[46.1 µM]
Cc1nn(Cc2c(F)c(F)c(F)c(F)c2F)c(C)c1NC(=O)c1ccc(COc2ccc(Cl)cc2Cl)o1	-9%	7.1µM*	-81*	?	?	?
COc1ccc2[nH]c(=O)c(CN(Cc3ccccc3OC)Cc3nnnn3CC3CCCO3)cc2c1 (stereo not drawn)	?	12%	-2	42%	-2%	-22%
Cc1cccn2c(=O)c(/C=C3\SC(=S)NC3=O)c(NCCCN3CCOCC3)nc12	13µM*	2%	?	?	.	.
OC1(c2ccccc2)CN(c2ccccc2)C2=[N+]1CCS2 (stereo not drawn)	?	?	-62*	?	-5%	-18%
O=C(Cn1c(SCc2cccc(F)c2)nc2cccnc21)Nc1ccc(F)c(Cl)c1	.	.	-73*	.	0%[46.1 µM]	.
COc1ccc(-c2noc(CCC(=O)NC3CCCC3)n2)cc1	6%	-11%	?	?	-8%[46.1 µM]	1%[46.1 µM]
OCCNCc1cc(Br)ccc1OCc1ccc(Cl)cc1Cl	?	11µM*	-17	236%	11µM*	11µM*
O=C(Cn1cc(C(=O)c2ccco2)c2ccccc21)Nc1ccccc1Cl	.	.	-22	.	23%[46.1 µM]	8%[46.1 µM]
CS(=O)(=O)N1CCN(c2ccc(NC(=S)NC(=O)c3ccc4c(c3)OCO4)cc2)CC1	-10%	10µM*	-39	?	4%[46.1 µM]	4%[46.1 µM]
COc1ccc(CCNC(=O)c2ccc(CS(=O)(=O)Cc3cccc(C)c3)o2)cc1OC	-18%	22µM*	+!	?	?	?
Fc1ccc(C(c2nnnn2C2CCCC2)N2CCc3ccccc32)cc1 (stereo not drawn)	?	-11%	-25	?	17%	?
Cc1ccc(C2(C)CC(C)(C)N(C(=O)CSc3nnc(C)s3)c3ccccc32)cc1 (stereo not drawn)	13µM*	?	-39	?	7.9µM*	?
CS/C(=C\[N+](=O)[O-])Nc1ccc(OC(F)(F)F)cc1	-11%	-23%	-61*	2%	.	.
Cc1cc2cc(C(=O)N3CCc4c([nH]c5ccccc45)C3c3ccccn3)ccc2o1 (stereo not drawn)	10µM*	?	-26	9.3µM*	.	.
O=c1cc(NCc2ccc3c(c2)OCO3)[nH]c(=O)n1-c1ccc(Cl)cc1	-15%	4%	11	14%	3%	-3%
CCOc1cc(CNc2ccc(O)cc2)cc(Cl)c1OCc1ccccc1	.	.	?	.	?	-18%[46.1 µM]
SMILES	Pf growth 48h	HCV inh	HCMV antiviral	Pf growth 96h	Lassa entry inh	MARV entry inh
Cc1cc(NC(=O)CSc2ccc3nnc(-c4ccccc4)n3n2)no1	2.6µM*	0%	34	13%	?	-1%
COc1ccc(C)cc1S(=O)(=O)N1CCN(C(=O)c2ncoc2-c2cccc(F)c2)CC1	2%	?	6	0.66µM*	?	?
C[C@H]1CN([C@@H](C)CO)C(=O)c2cccc(NC(=O)C3CC3)c2O[C@H]1CN(C)Cc1ccncc1	.	-9%	9	.	.	.
COc1ccc(CC(=O)NCC2CCCN(Cc3ccc(OC(F)(F)F)cc3)C2)cc1 (stereo not drawn)	9.3µM*	-26%	22	?	14%[46.1 µM]	?
CCN1CCN(Cc2ccc(NC(=O)c3cc(NC(=O)c4cc5cccc(OC)c5o4)cc(OC)c3)cc2C(F)(F)F)CC1	0.83µM*	-20%	-102*!	0.29µM*	.	.
Cn1nc(C(C)(C)C)cc1N1C(=O)CCC1(C)C(=O)NCc1ccccc1 (stereo not drawn)	.	.	-14	.	.	.
Cc1nc(NC(=O)/C=C/c2ccccc2)sc1C(=O)Nc1ccc(Cl)cc1	?	-27%	-23	43%	1%	?
CCn1ncc2c(OCc3ccc(C#N)cc3)cc(C)nc21	.	?	20	15µM*	-22%	?
CC(C)OCCCNC(=O)c1ccc(CSc2nc3cccnc3n2Cc2ccccc2)cc1	.	.	-98*	.	2%[46.1 µM]	.
COc1ccc(C(=O)/C=C/Nc2cc(C)ccn2)cc1	82%	-2%	10	-50%	?	1.3µM*
Cc1ccc(-c2nc(N)nc(N)n2)c(C)c1	10%	-11%	-95*	59%	.	.
Cc1cc(OCC(=O)Nc2ccc(-c3nc4cc(Cl)ccc4o3)cc2)cc(C)c1Cl	.	.	17	.	?	.
CC1(C)O[C@@H]2[C@H](O1)[C@@H](COS(=O)(=O)O)O[C@H]2n1cc(Br)c(=O)[nH]c1=O	.	9%	-7	.	.	.
COc1ccc(CNC(=O)CSCc2cnn(-c3ccccc3)c2-n2cccc2)cc1OC	.	.	-80*	.	?	?
COc1ccc(-c2csc(/C(C#N)=C\c3ccc(O)c([N+](=O)[O-])c3)n2)cc1OC	8.3µM*	8%	-33	?	-28%	13%[46.1 µM]
CCOc1cccc2sc(NC(=O)CCS(=O)(=O)c3ccccc3)nc12	?	22µM*	.	?	?	10µM*
CC(C)CNC(=O)C1(C)CCCCCN1C(=O)c1cc(C#N)cs1 (stereo not drawn)	.	.	12	.	.	.
CN(C)CCNC(=O)C(=O)Nc1ccc2c(c1)N(S(=O)(=O)c1cccs1)CCC2	?	?	-25	13µM*	-27%	?
O=C(CSc1nc2c(sc3ccccc32)c(=O)n1-c1ccccc1)NCc1ccco1	?	0%	-81*	-10%	?	?
COC(=O)c1cc(S(=O)(=O)N2CCCCC2)ccc1N1CCOCC1	?	0%	-15	-12%	8%	-5%
